This is an account of results in PubChem BioAssay (NCATS).

The target in test [1] is Cellular tumor antigen p53 (Homo sapiens) (UniProt P04637). Nature of the test: Primary qHTS for small molecule compounds that upregulate eGFP-tagged delta133p53alpha (in N-terminal) cells. (AID 2060322).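 Also: cells pre-induced with doxycycline then dosed without doxycycline; series mostly up to about 56 µM; 0% = DMSO vehicle and 100% = reference activator; nearly all actives have a fitted effect of over 75% in size.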 Particulars: NCI-H358 eGFP-delta133p53alpha fluorescence, 24 h; activation: hits give high values. In outline: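 NCI-H358 cells pre-induced 24 h with 10 ng/ml doxycycline for eGFP-delta133p53alpha, plated dox-free and exposed 24 h at 37C to titrated compounds. Fixed, Hoechst-stained; gated GFP peak intensity by laser scanning cytometry, normalized to DMSO (0%) and 57.5 uM 5-azacytidine (100%).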
Sequence of Cellular tumor antigen p53 (Homo sapiens) (P04637 whole entry, looked up): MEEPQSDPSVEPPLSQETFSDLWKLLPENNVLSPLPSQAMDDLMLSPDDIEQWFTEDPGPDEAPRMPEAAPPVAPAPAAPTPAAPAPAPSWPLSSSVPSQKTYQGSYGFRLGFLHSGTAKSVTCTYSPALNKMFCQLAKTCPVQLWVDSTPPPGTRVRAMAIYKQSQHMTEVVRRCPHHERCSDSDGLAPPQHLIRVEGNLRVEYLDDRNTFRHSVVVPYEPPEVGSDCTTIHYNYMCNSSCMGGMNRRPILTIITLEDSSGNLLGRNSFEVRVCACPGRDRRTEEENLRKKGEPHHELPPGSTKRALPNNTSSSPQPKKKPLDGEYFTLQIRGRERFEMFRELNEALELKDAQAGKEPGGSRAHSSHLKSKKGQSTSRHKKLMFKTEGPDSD

Test [2] shares this target. Nature of the test: Primary qHTS for small molecule compounds that upregulate eGFP-tagged delta133p53alpha (in C-terminal) cells. (AID 2060324). Also: potency is read from the fitted curve at half-maximal effect. In outline:
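Doxycycline (100 ng/ml, 24 h) first induced the eGFP fusion in NCI-H358 C-terminal-tag cells. Washed-out cells then received titrated compounds for 24 h at 37 °C before paraformaldehyde fixation, Hoechst staining and cytometric GFP quantification.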

Test [3] has as its target Aldehyde dehydrogenase, mitochondrial (Homo sapiens) (UniProt P05091). Nature of the test: qHTS for Inhibitors of the Aldehyde Dehydrogenase Family (ALDH2) Validation screens (AID 2061302; active = well fitted inhibition curve with a large enough effect; title and protocol of this record describe different tests; also: potency is read from the fitted curve at half-maximal effect). For orientation: In qHTS, concentration-response curves come from the screen itself.

Structures are written as SMILES. Where “and” joins values, the source holds several entries; their conditions need not be identical. Equal values may be shown once. Inconclusive results are not listed. Unmarked numbers belong to inactive results. Calls of active or inactive are those of the source. Unless noted, calls follow the shape of the dose curve; as a rule, active = well fitted curve in the direction sought with a large enough effect; inconclusive = small, poorly fitted or top-dose-only effect, or another doubt; inactive = no such curve, though single readings can be large; an effect the other way counts as inactive or inconclusive.

In the case of `CCCCOc1cc(CC2CNC(=O)N2)ccc1OC` (stereo unspecified), the activation in test [1] is -11.2%. Moreover, the Potency entry in test [2] and in test [3] was “inactive” in each case.
`NC[C@@H]1O[C@H](C23CC4CC(CC(C4)C2)C3)Cc2c1ccc(O)c2O`: the activation in test [1] was 44.4%. In addition, the Potency in test [2] is 23.9 µM (active). Besides, the Potency result in test [3] was “inactive”.
Take `CC(C)COC(=O)OCN1C(=O)CN(CCN2CC(=O)N(COC(=O)OCC(C)C)C(=O)C2)CC1=O`: the activation in test [1] is -13.5%. Moreover, the Potency result in test [2] and in test [3] was “inactive” each time.
Take `CCCN(CCc1ccccc1)C1CCc2c(O)cccc2C1` (stereo unspecified): in test [1], the activation is -29.6%. The Potency result in test [2] and in test [3] was “inactive” in each case.
As to `CN1CCc2cc(NC(=O)Nc3cccnc3)ccc21`, in test [1], the activation is -9.58%. In addition, the Potency entry in test [2] and in test [3] was “inactive” each time.
As for `CCCCCCCCCC[Si](C)(C)CCC(=O)NC(Cc1ccc(C)cc1)c1ccccc1` (stereo unspecified), the activation in test [1] is -9.05%. The Potency entry in test [2] and in test [3] was “inactive” throughout.
For the compound `CC(O)C(O)[C@H]1CNc2nc(N)[nH]c(=O)c2N1` (stereo partly specified), the activation in test [1] is -13.4%. Moreover, in test [2], the Potency entry is “inactive”. Besides, the Potency in test [3] is 8.91 µM (active).
Turning to `COC(=O)[C@H]1[C@H]2C[C@H]3c4[nH]c5ccccc5c4CCN3C[C@H]2CC[C@@H]1O`, in test [1], the activation is -1.08%. Moreover, the Potency entry in test [2] and in test [3] was “inactive” each time.
For `Cc1cccc(C2CN(C)CCc3c2cc(O)c(O)c3Cl)c1` (stereo unspecified), the activation in test [1] was -49.3%. Further, the Potency entry in test [2] and in test [3] was “inactive” throughout.
Take `COc1ccccc1CN[C@@H]1CCCN[C@@H]1c1ccccc1`: the activation in test [1] was -89.1%. For the same compound, the Potency entry in test [2] and in test [3] was “inactive” each time.
Consider `C=CCN1CCc2cc(O)c(O)cc2C(c2ccccc2)C1` (stereo unspecified), for which, in test [1], the activation was -43.2%. Moreover, the Potency result in test [2] and in test [3] was “inactive” throughout.
For `CC(CN1c2ccccc2Sc2ccccc21)N(C)C` (stereo unspecified), in test [1], the activation is -20.9% and -2.49%. For the same compound, the Potency result in test [2] and in test [3] was “inactive” in each case.
